Binding signal data for one sequence are collected here from article PMC7862700, “An all-to-all approach to the identification of sequence-specific readers for epigenetic DNA modifications on cytosine”.

Test in all cases: DAPPL (digital affinity profiling via proximity ligation, sequencing); 10 mM Tris-HCl pH 7.5, 50 mM NaCl, 1 mM DTT, 4% glycerol, room temperature, 30 min; GST-TFs on glutathione beads, 16-mer random dsDNA library, 0.1% formaldehyde crosslink after washing; high values mean tight binding
One test deals with T1, FEV (Homo sapiens, UniProt Q99581 1-238).
T1 sequence: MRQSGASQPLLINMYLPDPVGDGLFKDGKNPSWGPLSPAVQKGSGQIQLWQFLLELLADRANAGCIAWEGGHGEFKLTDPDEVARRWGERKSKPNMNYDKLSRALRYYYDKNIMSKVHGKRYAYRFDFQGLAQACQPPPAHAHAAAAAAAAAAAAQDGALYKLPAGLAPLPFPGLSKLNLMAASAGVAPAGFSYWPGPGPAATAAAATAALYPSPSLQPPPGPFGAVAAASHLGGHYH
Particulars: protein: recombinant; tags: N-terminal GST; dsDNA, one strand shown. In outline:
(§1)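 Human transcription factors were made in yeast as GST fusions, captured on glutathione beads and barcoded with DNA. With a tag-only sample included, the pool was incubated with 200 nmole of a random double-stranded 16-mer DNA library in Tris/NaCl/DTT/glycerol buffer at room temperature for 30 min, then crosslinked with 0.1% formaldehyde after washing, ligated by proximity, amplified and sequenced. For binding signal, each hexamer's read frequency for a factor is divided by its frequency for the tag-only sample.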

The target in the next test is ETV5 (Homo sapiens, UniProt P41161 1-510). Conditions: protein: recombinant; tags: N-terminal GST; dsDNA, one strand shown. In short, it runs like this:
as §1

A further test deals with HSF1 (Homo sapiens, UniProt Q00613 1-529). Particulars: protein: recombinant; tags: N-terminal GST; chain copies: 3; dsDNA, one strand shown. In outline:
as §1

The target in the next test is T2, SPIC (Homo sapiens, UniProt Q8N5J4 1-248).
T2 sequence: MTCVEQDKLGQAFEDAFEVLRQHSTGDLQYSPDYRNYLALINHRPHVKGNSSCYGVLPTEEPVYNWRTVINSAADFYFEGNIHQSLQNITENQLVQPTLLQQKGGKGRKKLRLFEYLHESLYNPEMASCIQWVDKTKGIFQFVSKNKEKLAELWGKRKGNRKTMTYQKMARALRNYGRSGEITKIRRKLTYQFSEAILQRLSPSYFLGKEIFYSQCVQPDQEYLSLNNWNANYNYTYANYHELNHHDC
Particulars: protein: recombinant; tags: N-terminal GST; dsDNA, one strand shown. In outline: as §1

For the next test, the target named is ELF4 (Homo sapiens, UniProt Q99607 1-663). Particulars: protein: recombinant; tags: N-terminal GST; dsDNA, one strand shown. In short, it runs like this:
as §1

A further test concerns the target T3, ELK4 (Homo sapiens, UniProt P28324-2 1-405).
T3 sequence: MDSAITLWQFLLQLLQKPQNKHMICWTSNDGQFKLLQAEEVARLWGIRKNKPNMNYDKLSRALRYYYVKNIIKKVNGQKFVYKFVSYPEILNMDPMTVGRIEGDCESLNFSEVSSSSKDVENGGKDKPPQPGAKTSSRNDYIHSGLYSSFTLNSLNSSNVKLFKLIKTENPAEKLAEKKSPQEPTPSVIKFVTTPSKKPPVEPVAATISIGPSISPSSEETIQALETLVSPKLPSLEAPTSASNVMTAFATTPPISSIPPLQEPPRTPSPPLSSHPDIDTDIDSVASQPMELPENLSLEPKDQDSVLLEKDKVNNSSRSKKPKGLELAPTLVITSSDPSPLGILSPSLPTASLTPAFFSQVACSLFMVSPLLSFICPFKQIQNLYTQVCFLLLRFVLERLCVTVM
Particulars: protein: recombinant; tags: N-terminal GST; dsDNA, one strand shown. In outline: as §1

In the next test the target is T4, ETV2 (Homo sapiens, UniProt O00321 1-342).
T4 sequence: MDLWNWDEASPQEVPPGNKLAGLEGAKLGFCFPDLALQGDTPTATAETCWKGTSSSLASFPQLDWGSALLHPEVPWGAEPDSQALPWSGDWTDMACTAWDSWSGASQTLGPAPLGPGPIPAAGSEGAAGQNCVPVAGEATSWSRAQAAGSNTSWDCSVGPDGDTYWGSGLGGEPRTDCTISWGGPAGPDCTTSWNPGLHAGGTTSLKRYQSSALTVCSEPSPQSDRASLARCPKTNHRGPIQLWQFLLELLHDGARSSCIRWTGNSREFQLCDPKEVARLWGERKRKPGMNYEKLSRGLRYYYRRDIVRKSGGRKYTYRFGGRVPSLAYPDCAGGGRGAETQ
Conditions: protein: recombinant; tags: N-terminal GST; dsDNA, one strand shown. In outline:
as §1

The next test deals with T5, ELF3 (Homo sapiens, UniProt P78545 1-371).
T5 sequence: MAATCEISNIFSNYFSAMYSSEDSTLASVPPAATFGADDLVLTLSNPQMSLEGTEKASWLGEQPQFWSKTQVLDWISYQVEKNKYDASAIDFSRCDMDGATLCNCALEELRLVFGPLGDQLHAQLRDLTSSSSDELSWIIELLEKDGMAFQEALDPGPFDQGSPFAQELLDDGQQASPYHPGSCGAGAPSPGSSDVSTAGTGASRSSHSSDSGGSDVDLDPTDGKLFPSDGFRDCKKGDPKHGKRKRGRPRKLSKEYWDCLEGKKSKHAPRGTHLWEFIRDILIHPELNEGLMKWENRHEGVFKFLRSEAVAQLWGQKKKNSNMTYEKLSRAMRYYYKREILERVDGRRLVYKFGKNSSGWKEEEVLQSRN
Particulars: protein: recombinant; tags: N-terminal GST; dsDNA, one strand shown. In short, it runs like this: as §1

The next test addresses CRX (Homo sapiens, UniProt O43186 1-299). Particulars: protein: recombinant; tags: N-terminal GST; dsDNA, one strand shown. In short, it runs like this: as §1
The next test addresses ETV1 (Homo sapiens, UniProt P50549 1-477). Conditions: protein: recombinant; tags: N-terminal GST; dsDNA, one strand shown. In short, it runs like this: as §1
For a further test, the target named is T6, ERF (Homo sapiens, UniProt P50548 1-548).
T6 sequence: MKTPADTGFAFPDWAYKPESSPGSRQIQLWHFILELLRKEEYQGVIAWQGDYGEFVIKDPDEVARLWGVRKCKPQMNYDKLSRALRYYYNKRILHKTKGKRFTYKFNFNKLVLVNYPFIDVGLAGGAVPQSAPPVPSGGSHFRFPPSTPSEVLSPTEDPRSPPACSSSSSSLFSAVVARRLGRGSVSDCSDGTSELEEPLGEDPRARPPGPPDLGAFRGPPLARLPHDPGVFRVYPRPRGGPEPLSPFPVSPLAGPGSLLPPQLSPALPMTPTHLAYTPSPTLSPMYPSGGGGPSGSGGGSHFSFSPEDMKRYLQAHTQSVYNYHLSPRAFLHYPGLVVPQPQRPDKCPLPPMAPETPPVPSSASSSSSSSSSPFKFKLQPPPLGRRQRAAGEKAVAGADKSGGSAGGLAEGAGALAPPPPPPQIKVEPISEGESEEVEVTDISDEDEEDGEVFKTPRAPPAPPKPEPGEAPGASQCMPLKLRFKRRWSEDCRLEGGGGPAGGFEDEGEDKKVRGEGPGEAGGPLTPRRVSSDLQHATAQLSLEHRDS
Conditions: protein: recombinant; tags: N-terminal GST; dsDNA, one strand shown. In outline: as §1

Another test deals with T7, ETV3L (Homo sapiens, UniProt Q6ZN32 1-361).
T7 sequence: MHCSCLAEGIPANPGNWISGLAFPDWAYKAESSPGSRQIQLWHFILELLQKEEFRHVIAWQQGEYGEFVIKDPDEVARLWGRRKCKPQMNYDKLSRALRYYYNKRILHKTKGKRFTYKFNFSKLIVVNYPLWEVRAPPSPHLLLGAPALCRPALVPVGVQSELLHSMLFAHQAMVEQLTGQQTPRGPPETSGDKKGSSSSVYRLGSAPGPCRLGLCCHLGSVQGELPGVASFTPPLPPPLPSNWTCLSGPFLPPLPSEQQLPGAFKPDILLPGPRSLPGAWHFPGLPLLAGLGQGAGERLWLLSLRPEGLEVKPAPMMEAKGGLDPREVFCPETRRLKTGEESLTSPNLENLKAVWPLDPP
Conditions: protein: recombinant; tags: N-terminal GST; dsDNA, one strand shown. In short, it runs like this: as §1

The target of another test is T8, ETS2 (Homo sapiens, UniProt P15036 1-469).
T8 sequence: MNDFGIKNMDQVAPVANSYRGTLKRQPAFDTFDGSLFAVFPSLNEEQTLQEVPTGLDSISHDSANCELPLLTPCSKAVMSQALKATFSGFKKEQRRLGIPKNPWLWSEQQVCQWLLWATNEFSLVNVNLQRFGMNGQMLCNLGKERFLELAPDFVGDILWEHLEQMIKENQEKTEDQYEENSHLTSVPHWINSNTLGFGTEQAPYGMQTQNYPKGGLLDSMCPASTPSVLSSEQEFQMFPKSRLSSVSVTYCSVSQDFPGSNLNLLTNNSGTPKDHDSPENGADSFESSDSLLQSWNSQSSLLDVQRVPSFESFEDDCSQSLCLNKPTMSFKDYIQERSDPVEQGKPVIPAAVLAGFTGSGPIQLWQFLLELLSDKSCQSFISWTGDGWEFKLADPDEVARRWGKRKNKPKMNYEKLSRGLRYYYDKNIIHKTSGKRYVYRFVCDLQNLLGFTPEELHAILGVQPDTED
Conditions: protein: recombinant; tags: N-terminal GST; dsDNA, one strand shown. In short, it runs like this:
as §1

For another test, the target named is T9, SPDEF (Homo sapiens, UniProt O95238 1-335).
T9 sequence: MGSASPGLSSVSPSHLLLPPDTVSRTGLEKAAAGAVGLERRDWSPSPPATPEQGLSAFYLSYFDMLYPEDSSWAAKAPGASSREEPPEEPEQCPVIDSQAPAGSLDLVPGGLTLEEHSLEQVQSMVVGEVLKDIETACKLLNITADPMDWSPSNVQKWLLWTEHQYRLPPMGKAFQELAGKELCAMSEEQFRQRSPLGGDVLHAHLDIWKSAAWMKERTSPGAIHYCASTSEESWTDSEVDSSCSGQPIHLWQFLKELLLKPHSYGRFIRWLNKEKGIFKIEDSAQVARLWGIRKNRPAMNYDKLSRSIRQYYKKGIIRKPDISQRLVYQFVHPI
Particulars: protein: recombinant; tags: N-terminal GST; dsDNA, one strand shown. In outline:
as §1

For another test, the target named is T10, ETV7 (Homo sapiens, UniProt Q9Y603 1-341).
T10 sequence: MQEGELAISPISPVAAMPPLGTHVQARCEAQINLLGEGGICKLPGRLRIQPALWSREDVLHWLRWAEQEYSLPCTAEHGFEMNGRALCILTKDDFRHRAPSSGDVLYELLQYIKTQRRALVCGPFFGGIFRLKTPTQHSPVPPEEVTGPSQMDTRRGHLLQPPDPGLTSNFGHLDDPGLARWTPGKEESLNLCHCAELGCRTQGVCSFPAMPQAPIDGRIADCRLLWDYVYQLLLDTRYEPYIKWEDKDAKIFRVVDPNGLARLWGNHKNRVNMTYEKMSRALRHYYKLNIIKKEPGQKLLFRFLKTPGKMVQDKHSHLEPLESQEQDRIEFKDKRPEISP
Conditions: protein: recombinant; tags: N-terminal GST; dsDNA, one strand shown. In outline:
as §1

In the next test the target is T11, ELF5 (Homo sapiens, UniProt Q9UKW6-2 1-255).
T11 sequence: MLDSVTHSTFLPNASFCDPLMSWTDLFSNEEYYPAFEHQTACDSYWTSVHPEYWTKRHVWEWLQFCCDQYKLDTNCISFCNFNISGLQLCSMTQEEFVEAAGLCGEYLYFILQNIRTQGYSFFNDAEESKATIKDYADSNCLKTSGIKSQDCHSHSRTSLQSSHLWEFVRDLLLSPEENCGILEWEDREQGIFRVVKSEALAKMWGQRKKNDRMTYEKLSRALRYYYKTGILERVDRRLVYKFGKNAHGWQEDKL
Particulars: protein: recombinant; tags: N-terminal GST; dsDNA, one strand shown. In outline:
as §1

For another test, the target named is T12, ETV3 (Homo sapiens, UniProt P41162-2 1-143).
T12 sequence: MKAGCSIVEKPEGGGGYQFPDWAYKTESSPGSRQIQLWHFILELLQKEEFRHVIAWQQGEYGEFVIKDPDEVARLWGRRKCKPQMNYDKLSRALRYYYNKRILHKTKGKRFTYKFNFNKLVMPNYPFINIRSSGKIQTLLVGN
Conditions: protein: recombinant; tags: N-terminal GST; dsDNA, one strand shown. In short, it runs like this: as §1

The next test addresses ETV6 (Homo sapiens, UniProt P41212 1-452). Particulars: protein: recombinant; tags: N-terminal GST; dsDNA, one strand shown. In outline:
as §1

Chain of ETV6 (P41212 whole entry): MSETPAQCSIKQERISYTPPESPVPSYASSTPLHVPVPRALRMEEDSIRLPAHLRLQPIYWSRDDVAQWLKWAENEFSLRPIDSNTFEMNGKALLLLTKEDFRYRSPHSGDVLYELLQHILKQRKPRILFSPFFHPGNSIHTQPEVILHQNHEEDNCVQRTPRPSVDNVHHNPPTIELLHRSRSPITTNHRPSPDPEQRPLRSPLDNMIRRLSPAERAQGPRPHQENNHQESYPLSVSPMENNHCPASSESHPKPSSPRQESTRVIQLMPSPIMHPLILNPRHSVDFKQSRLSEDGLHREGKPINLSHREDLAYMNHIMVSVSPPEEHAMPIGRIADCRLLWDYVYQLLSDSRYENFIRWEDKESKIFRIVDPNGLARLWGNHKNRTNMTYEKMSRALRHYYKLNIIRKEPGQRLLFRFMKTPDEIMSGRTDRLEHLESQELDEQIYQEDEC
Chain of ETV1 (P50549 whole entry): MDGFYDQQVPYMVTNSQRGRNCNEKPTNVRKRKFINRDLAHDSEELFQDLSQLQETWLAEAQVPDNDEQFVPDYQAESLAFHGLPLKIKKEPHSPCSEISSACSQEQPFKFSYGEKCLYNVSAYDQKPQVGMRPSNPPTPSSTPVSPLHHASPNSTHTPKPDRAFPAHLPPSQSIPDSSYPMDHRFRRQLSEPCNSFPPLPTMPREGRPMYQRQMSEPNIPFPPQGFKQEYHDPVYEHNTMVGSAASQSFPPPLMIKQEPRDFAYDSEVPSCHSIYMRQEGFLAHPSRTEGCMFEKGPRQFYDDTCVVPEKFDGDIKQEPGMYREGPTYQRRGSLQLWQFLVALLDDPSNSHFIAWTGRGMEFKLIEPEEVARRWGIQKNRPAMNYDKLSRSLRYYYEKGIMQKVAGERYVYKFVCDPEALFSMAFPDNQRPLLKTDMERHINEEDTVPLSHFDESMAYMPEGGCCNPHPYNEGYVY
Chain of CRX (O43186 whole entry): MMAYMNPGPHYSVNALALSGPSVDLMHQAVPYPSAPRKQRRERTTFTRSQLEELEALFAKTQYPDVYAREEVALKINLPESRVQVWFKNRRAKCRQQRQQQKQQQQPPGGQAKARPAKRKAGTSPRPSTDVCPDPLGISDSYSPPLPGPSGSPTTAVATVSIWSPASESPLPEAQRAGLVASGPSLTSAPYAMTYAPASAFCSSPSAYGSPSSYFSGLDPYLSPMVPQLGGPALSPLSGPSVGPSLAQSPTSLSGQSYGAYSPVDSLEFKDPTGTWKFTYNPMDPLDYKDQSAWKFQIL
Chain of ETV5 (P41161 whole entry): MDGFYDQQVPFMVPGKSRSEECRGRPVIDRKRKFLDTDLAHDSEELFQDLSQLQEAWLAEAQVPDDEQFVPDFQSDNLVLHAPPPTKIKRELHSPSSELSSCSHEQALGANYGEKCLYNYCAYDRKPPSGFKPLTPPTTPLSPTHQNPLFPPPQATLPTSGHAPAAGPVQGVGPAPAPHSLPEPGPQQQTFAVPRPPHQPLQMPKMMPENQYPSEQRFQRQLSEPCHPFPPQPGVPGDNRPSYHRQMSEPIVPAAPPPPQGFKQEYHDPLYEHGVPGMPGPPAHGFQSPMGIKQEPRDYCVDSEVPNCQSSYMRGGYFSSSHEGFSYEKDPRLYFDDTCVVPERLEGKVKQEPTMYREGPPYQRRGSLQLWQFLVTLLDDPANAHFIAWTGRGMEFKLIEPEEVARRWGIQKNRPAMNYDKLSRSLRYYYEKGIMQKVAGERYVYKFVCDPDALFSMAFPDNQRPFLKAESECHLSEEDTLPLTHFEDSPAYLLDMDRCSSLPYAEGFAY
Chain of HSF1 (Q00613 whole entry): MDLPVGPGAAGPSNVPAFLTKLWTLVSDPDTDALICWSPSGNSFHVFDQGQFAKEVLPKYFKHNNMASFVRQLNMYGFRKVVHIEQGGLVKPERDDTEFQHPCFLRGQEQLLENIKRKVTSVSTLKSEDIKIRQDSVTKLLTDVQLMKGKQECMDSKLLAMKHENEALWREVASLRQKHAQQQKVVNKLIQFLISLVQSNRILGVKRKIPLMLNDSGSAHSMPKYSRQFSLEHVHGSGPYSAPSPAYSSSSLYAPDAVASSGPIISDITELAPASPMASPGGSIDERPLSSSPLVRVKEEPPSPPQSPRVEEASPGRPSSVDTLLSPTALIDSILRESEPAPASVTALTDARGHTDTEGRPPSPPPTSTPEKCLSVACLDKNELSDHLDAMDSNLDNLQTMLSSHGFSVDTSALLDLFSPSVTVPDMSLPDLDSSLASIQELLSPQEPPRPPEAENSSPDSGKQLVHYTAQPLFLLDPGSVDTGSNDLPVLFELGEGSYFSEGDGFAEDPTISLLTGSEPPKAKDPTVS
Chain of ELF4 (Q99607 whole entry): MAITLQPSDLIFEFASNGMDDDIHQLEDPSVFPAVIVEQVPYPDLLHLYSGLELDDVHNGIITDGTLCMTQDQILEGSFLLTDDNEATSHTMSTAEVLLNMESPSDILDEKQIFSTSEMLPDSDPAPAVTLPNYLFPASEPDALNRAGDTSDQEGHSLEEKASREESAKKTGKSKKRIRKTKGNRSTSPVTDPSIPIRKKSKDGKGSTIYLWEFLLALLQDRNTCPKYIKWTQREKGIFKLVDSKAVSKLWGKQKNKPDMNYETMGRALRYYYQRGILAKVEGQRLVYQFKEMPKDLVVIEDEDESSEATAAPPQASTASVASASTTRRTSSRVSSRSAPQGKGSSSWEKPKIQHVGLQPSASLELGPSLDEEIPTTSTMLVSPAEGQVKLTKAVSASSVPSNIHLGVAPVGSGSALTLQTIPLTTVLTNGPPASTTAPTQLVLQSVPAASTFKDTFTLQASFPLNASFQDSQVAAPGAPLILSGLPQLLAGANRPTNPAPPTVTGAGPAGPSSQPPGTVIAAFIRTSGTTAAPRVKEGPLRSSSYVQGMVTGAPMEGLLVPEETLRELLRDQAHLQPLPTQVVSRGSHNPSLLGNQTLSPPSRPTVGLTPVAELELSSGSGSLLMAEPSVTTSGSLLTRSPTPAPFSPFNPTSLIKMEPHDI

In the case of TTTTTG, the binding signal was 1.33 fold enrichment (6-mer frequency, TF over GST control) in the test with FEV; 1.42 fold enrichment (6-mer frequency, TF over GST control) with ETV5; 1.24 fold enrichment (6-mer frequency, TF over GST control) with HSF1; 1.39 fold enrichment (6-mer frequency, TF over GST control) with SPIC; 1.45 fold enrichment (6-mer frequency, TF over GST control) in the test with ELF4; 1.5 fold enrichment (6-mer frequency, TF over GST control) with ELK4. In addition, the binding signal was 1.51 fold enrichment (6-mer frequency, TF over GST control) in the test with ETV2; 1.44 fold enrichment (6-mer frequency, TF over GST control) with ELF3; 1.31 fold enrichment (6-mer frequency, TF over GST control) with CRX; 1.48 fold enrichment (6-mer frequency, TF over GST control) in the test with ETV1; 1.35 fold enrichment (6-mer frequency, TF over GST control) with ERF; 1.38 fold enrichment (6-mer frequency, TF over GST control) with ETV3L. Further, the binding signal in the test with ETS2 was 1.27 fold enrichment (6-mer frequency, TF over GST control); with SPDEF it was 1.28 fold enrichment (6-mer frequency, TF over GST control); in the test with ETV7, 1.25 fold enrichment (6-mer frequency, TF over GST control); with ELF5 it was 1.27 fold enrichment (6-mer frequency, TF over GST control); with ETV3, 1.29 fold enrichment (6-mer frequency, TF over GST control); in the test with ETV6, 1.23 fold enrichment (6-mer frequency, TF over GST control).
